Read-out in assay [1]: Interleukin-8 (IL8), CXCL8 (gene 3576)
Description: BSK_CASM3C_IL8: BioMAP Diversity Plus: CASM3C Assay for Interleukin-8 (IL8) Biomarker Activity (AID 2283042).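 Further: IL-8 protein level quantified by ELISA.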 As to conditions: primary human coronary artery smooth muscle cells; actives raise or lower the signal.

Read-out in assay [2]: Human Leukocyte Antigen - DR isotype (HLADR), HLA-DRA (gene 3122)
Nature of the assay: BSK_CASM3C_HLADR: BioMAP Diversity Plus: CASM3C Assay for Human Leukocyte Antigen - DR isotype (HLADR) Biomarker Activity (AID 2283043).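 Further: cell-surface HLA-DR protein level quantified by ELISA.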 As to conditions: primary human coronary artery smooth muscle cells; actives raise or lower the signal.

Read-out in assay [3]: Macrophage colony-stimulating factor (MCSF), CSF1 (gene 1435)
Description: BSK_CASM3C_MCSF: BioMAP Diversity Plus: CASM3C Assay for Macrophage colony-stimulating factor (MCSF) Biomarker Activity (AID 2283044).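 Further: M-CSF protein amount quantified by ELISA after 24 h exposure.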 The settings on record: primary human coronary artery smooth muscle cells; actives raise or lower the signal.

Read-out in assay [4]: Low-density lipoprotein receptor (LDLR), LDLR (gene 3949)
Nature of the assay: BSK_CASM3C_LDLR: BioMAP Diversity Plus: CASM3C Assay for Low-density lipoprotein receptor (LDLR) Biomarker Activity (AID 2283045).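 Further: LDLR protein level on the cell surface quantified by ELISA.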 As to conditions: primary human coronary artery smooth muscle cells; actives raise or lower the signal.

Read-out in assay [5]: Monocyte Chemoattractant Protein-1 (MCP1), CCL2 (gene 6347)
Description: BSK_CASM3C_MCP1: BioMAP Diversity Plus: CASM3C Assay for Monocyte Chemoattractant Protein-1 (MCP1) Biomarker Activity (AID 2283046).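 Further: MCP-1 level quantified by ELISA 24 h after dosing.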 The settings on record: primary human coronary artery smooth muscle cells; actives raise or lower the signal.

The nature of assay [6]: BSK_CASM3C_Proliferation: Cell Proliferation Assessment in the BioMAP Diversity Plus: CASM3C Assay (AID 2283047).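 Further: sulforhodamine B total protein stain as relative cell number at 560 nm; sub-confluent cells exposed 48 h before staining; fitted both ways against DMSO so gain or loss of cell number.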 As to conditions: primary human coronary artery smooth muscle cells.
Read-out in assay [7]: Monokine induced gamma interferon (MIG), CXCL9 (gene 4283)
Description: BSK_CASM3C_MIG: BioMAP Diversity Plus: CASM3C Assay for Monokine induced gamma interferon (MIG) Biomarker Activity (AID 2283048).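 Further: MIG protein level measured by ELISA.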 The settings on record: primary human coronary artery smooth muscle cells; actives raise or lower the signal.

Read-out in assay [8]: serum amyloid A (SAA), SAA1 (gene 6288)
Description: BSK_CASM3C_SAA: BioMAP Diversity Plus: CASM3C Assay for serum amyloid A (SAA) Biomarker Activity (AID 2283049).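 Further: SAA protein level quantified by ELISA.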 The settings on record: primary human coronary artery smooth muscle cells; actives raise or lower the signal.

Assay [9] can be described thus: BSK_CASM3C_SRB: Viability Assessment in the BioMAP Diversity Plus: CASM3C Assay (AID 2283050).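 Further: total protein by SRB staining as cytotoxicity measure in parallel cultures; cells exposed to compound for 24 h.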 As to conditions: primary human coronary artery smooth muscle cells.
Read-out in assay [10]: Thrombomodulin, THBD (gene 7056)
Nature of the assay: BSK_CASM3C_Thrombomodulin: BioMAP Diversity Plus: CASM3C Assay for Thrombomodulin Biomarker Activity (AID 2283051).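 Further: thrombomodulin protein level measured by ELISA 24 h after dosing.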 The settings on record: primary human coronary artery smooth muscle cells; actives raise or lower the signal.

Activity calls are given as the source filed them. How the source made its calls: active means hit-call score of the fitted dose curve at least 0.9, where 1 is the maximum; inactive means score below 0.9.

As for `CC[C@H](C)C(=O)O[C@H]1C[C@@H](C)C=C2C=C[C@H](C)[C@H](CC[C@@H]3C[C@@H](O)CC(=O)O3)[C@H]21`, the outcome in [1], in assay [3], in assay [4], in [7], in assay [8] and in [9] was inactive. Moreover, the AC50 in assay [2] is 19.9 µM (active); in assay [5], 19.9 µM (active); in assay [6] it was 6.08 µM (active); in [10], 0.147 µM (active).
In the case of `CCOc1cccc(-n2cc(C(=O)N3CCN(c4cc(C(=O)O)c5ccccc5c4)CC3)nc2-c2ccc(C)cc2)c1`, the result in [1], in assay [4], in [8], in assay [9] and in assay [10] was inactive. In addition, the AC50 in assay [2] is 27 µM (active); in [3], 19.2 µM (active); in [5], 34.5 µM (active); in [6] it was 30.4 µM (active); in [7], 19.2 µM (active).
For `CN(C)c1ccc(Cc2ccc(N(C)C)cc2)cc1`, the outcome in assay [1], in [2], in assay [4], in [5], in assay [6] and in [7] was inactive. The outcome in assay [8] and in assay [9] was inactive. Besides, the AC50 in assay [10] was 20 µM (active).
Take `CNCc1ccc(NC(=O)c2c[nH]c3c2C(=O)CCC3)cc1`: the result in assay [1], in [2], in assay [3], in assay [4], in [5] and in assay [6] was inactive. Moreover, the outcome in [7], in assay [8], in [9] and in [10] was inactive.
As to `COc1ccc(-n2nc(C(F)F)cc2-c2ccc(S(C)=O)cc2)cc1` (centres undefined), the outcome in assay [1], in assay [2], in assay [3], in [4], in assay [5] and in assay [6] was inactive. For the same molecule, the result in assay [7], in assay [8], in assay [9] and in [10] was inactive.
Turning to `CCNc1ccccc1`, the outcome in assay [1], in [2], in [3], in [4], in [5] and in assay [6] was inactive. Also, the result in assay [7], in assay [8], in assay [9] and in assay [10] was inactive.
In the case of `O=C(CCCCCCCCc1cccnc1)N1CCC(C=C(c2ccccc2)c2ccccc2)CC1`, the AC50 in assay [1] is 38.3 µM (active); in assay [2], 35 µM (active); in [3] it was 38 µM (active); in assay [4], 34.3 µM (active); in assay [5], 38.2 µM (active); in [6] it was 35.4 µM (active). The AC50 in assay [7] is 38.3 µM (active); in assay [8] it was 37.5 µM (active); in [9], 39.1 µM (active). In addition, in assay [10], the outcome was inactive.
Take `COc1cccc(-c2ccc(/C=C\CN3CCCCCC3)cc2Cl)c1`: the outcome in assay [1], in assay [5], in [7] and in assay [10] was inactive. The AC50 in assay [2] was 29.5 µM (active); in [3], 29.4 µM (active); in [4] it was 4.74 µM (active); in assay [6] it was 29.8 µM (active); in assay [8] it was 32 µM (active); in [9], 25 µM (active).

As usually defined, the AC50 is the midpoint of the concentration-response curve, whichever way the signal moves.
